Hits are enriched below; roughly 2.6% of the tested compounds scored in any of these assays.
BaF3 tox: reduces parental Ba/F3 cell viability, JAK2V617F counter-screen | CellTiter-Glo ATP luminescence | inhibition, % at 5.6 µM | actives 1.1% (n = 220,000);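 active means inhibition above a per-campaign cutoff, the mean inhibition of all tested compounds plus 3 SD, cut at about 27% in these data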
FID counter: counter-screen for HCV NS3 helicase inhibitors: DNA intercalator displacement; DNA fluorescent intercalator displacement, fluorescence; inhibition, % at 7.9 µM; actives 0.17% (n = 290,000); AID 1845; in the data active means inhibition above about 37%;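 further: higher means more ethidium bromide displaced from hairpin DNA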
IEC-6 tox: counter-screen for KLF5 inhibitors: cytotoxicity in IEC-6 cells; IEC-6 cytotoxicity, luminescence viability; AID 1825; actives 0.78% (n = 290,000); inhibition, % at 5 µM
GPR7 antag: antagonists of human GPR7 (neuropeptides B/W receptor 1). P48145. GPR7-expressing cells, fluorescence antagonist assay. inhibition, % at 4.4 µM. actives 1.1% (n = 290,000). AID 1861; in the data active means inhibition above about 16%, passing the limit was not always enough;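 further: cells stimulated with the agonist NPW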
Target sequence (P48145 whole entry, looked up): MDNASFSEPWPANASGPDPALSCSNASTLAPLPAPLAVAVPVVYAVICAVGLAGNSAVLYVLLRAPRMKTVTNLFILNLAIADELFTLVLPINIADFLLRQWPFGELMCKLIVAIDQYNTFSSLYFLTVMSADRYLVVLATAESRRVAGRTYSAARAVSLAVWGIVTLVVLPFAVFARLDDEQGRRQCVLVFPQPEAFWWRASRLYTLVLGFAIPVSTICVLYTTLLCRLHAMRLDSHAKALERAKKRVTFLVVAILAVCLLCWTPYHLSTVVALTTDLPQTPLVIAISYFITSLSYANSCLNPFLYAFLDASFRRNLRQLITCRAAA
KLF5 inhibitor: kruppel-like factor 5 inhibition; DLD-1 KLF5 promoter-luciferase reporter, luminescence; inhibition, % at 5 µM; actives 0.23% (n = 290,000); AID 1700;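 active means inhibition above a per-plate limit of that plate's mean compound inhibition plus 3 SD, cut at about 60% in these data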;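 further: higher means less KLF5 promoter-driven luciferase light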
Ba/F3 V617F tox: reduce viability of Ba/F3 cells dependent on JAK2V617F; AID 1446; inhibition, % at 5.6 µM; Ba/F3 EpoR-JAK2V617F viability, ATP luminescence; actives 1.1% (n = 220,000);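 active means inhibition above the campaign mean plus 3 SD over all tested compounds, cut at about 24% in these data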;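 further: cytokine-independent growth of Ba/F3 cells driven by EpoR plus mutant JAK2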
GPR7 antag conf: human GPR7 antagonism, confirmation assay; shares compounds with GPR7 antag; GPR7-expressing cells, calcium fluorescence antagonist mode; inhibition, % at 4.4 µM; actives 52% (n = 2,400); in the data active means inhibition above about 24%;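 further: stimulated with the GPR7 agonist NPW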
MCHR1 antagonist: antagonizes human MCHR1, a GPR7 antagonist counter-screen; shares compounds with GPR7 antag; MCHR1-expressing cells, fluorescence antagonist assay; inhibition, % at 4.4 µM; actives 62% (n = 2,400); AID 2148
Hits are given with their value; n = inactive; x = no result given. Unless noted, no stated cut-off is given here; in the data, active means inhibition above about 22%; inactive means the rest.

SMILES | BaF3 tox | FID counter | IEC-6 tox | GPR7 antag | KLF5 inhibitor | Ba/F3 V617F tox | GPR7 antag conf | MCHR1 antagonist
Cc1nnc(SCC(=O)NC2CCS(=O)(=O)C2)n1-c1ccccc1 (configuration not stated) | n | n | n | 25 | n | n | n | n
Cc1ccc(C2NCCS2)cc1 (configuration not stated) | n | n | n | n | n | n | x | x
Cc1ccc(C(=O)NCc2ccc3c(c2)OCO3)o1 | x | n | n | 28 | n | x | n | n
O=[N+]([O-])c1nn(-c2ccc3c(c2)OCCO3)n(O)c1=Nc1ccc(Cl)cc1 | n | n | n | 28 | n | n | 34 | n
CC1(C)Cc2c(C#N)c(N)n(-c3ccccc3)c(=S)c2CO1 | n | n | n | 92 | n | n | n | n
CC(C(=O)Nc1nccs1)c1ccc([N+](=O)[O-])cc1 (configuration not stated) | n | n | n | 37 | n | n | n | n
CN(C1CCCCC1)S(=O)(=O)c1ccc(C(=O)N2CCN(c3nc4ccccc4s3)CC2)cc1 | n | n | n | 22 | n | n | n | 44
CCc1ccc(/C=C2/Sc3ccccc3N(CC(=O)NCCCN3CCOCC3)C2=O)cc1 | x | 54 | n | 25 | n | x | n | n
Cc1ccc(OCCn2c(CCCO)nc3ccccc32)cc1 | n | n | n | 23 | n | n | n | n
CCN1C(=NCCCCO)N[C@@H](c2cccc(C(F)(F)F)c2)C(C(=O)OC)=C1C | x | n | n | n | n | x | x | x
O=C(Cn1cnc2c(nnn2-c2ccc(F)cc2)c1=O)N1CCCc2ccccc21 | n | n | n | n | n | n | x | x
O=C(c1cc(COc2ccc(F)c(F)c2)on1)N1CCN(C2CCCCC2)C(=O)C1 | x | n | n | 27 | n | x | n | n
c1ccc(OCc2nnc(-c3ccccc3)o2)cc1 | n | n | n | 22 | n | n | n | 25
COc1ccc(CCNC(=O)c2cc(=O)c3ccc(C)cc3o2)cc1OC | x | n | n | n | n | x | x | x
COc1ccc(-n2nc3c(N4CCC(C(=O)NCCc5ccccc5C)CC4)nnc(C)c3c2C)cc1 | x | n | n | n | n | x | x | x
Cc1ccc(C(=O)COC(=O)CNC(=O)CN2C(=O)c3ccccc3C2=O)cc1 | n | n | n | n | n | n | x | x
Cc1ccc(S(=O)(=O)NCc2ccc(C(=O)NC3CCCCC3)cc2)cc1 | x | n | n | n | n | x | x | x
O=C(CSc1nnc(Cc2cccs2)n1Cc1ccco1)Nc1cccc(Cl)c1 | n | n | n | 21.2 | n | n | 24.6 | 33.1
O=[N+]([O-])c1ccc(N2CCN(c3ccc(F)cc3)CC2)cc1 | x | n | n | 44 | n | x | n | 37
Cc1cccc(CSC(Nc2ccc(F)cc2)=C(C#N)C#N)c1 | n | n | n | n | n | n | x | x
COc1ccccc1OC(=O)Cc1cccc2ccccc12 | x | n | n | n | n | x | x | x
Cc1cc(=O)oc2cc(OCc3nnc(-c4ccccc4Br)o3)ccc12 | n | n | n | 31 | n | n | n | 25
O=C(c1ccc([N+](=O)[O-])s1)N1CCN(c2ccc(C(F)(F)F)cn2)CC1 | x | n | n | 36 | n | x | 47 | 58
CC1=Nc2cc(C(=O)O)ccc2Sc2ccc(Br)cc21 | n | n | n | n | n | n | x | x
Cc1cccc(N2CCN(C(=O)C3CCN(c4ncnc5c4nc4n5CCCCC4)CC3)CC2)c1C | x | n | n | 27 | n | x | 25 | 61
SMILES | BaF3 tox | FID counter | IEC-6 tox | GPR7 antag | KLF5 inhibitor | Ba/F3 V617F tox | GPR7 antag conf | MCHR1 antagonist
Cc1c(NC(=O)c2cccs2)cccc1-c1nc2ccccc2s1 | n | n | n | 33 | n | n | 45 | 64
O=C(CCN1CCN(c2ccc([N+](=O)[O-])cc2)CC1)c1ccc(Cl)cc1 | x | n | n | 41 | n | x | 52 | 65
O=C(Nc1ccccc1C(=O)NCCCN1CCOCC1)c1cccc([N+](=O)[O-])c1 | x | n | n | n | n | x | x | x
CC(NCCCOc1cccc2ccccc12)c1ccccc1 (configuration not stated) | x | n | n | 25 | n | x | 57 | 50
NC(=O)CC(NC(=O)Cc1ccc(Br)cc1)c1ccc(NCCN2CCCCC2)c([N+](=O)[O-])c1 (configuration not stated) | x | n | n | n | n | x | x | x
CCC(=O)c1cn(CC(=O)Nc2ccccc2Cl)c2ccccc12 | x | n | n | 26 | n | x | n | n
CC(/C=C/c1ccccc1)=N\NC(=O)CSc1ccccn1 | n | n | n | n | n | n | x | x
CC(C(=O)NCCCc1ccccc1)c1ccc([N+](=O)[O-])cc1 (configuration not stated) | n | n | n | 22 | n | n | 33 | 58
CCn1cc(CN2CCC(n3nccc3NC(=O)Cc3ccccc3)CC2)c(C)n1 | x | n | n | n | n | x | x | x
Cc1ccc(NS(=O)(=O)c2ccc(C(=O)NCc3ccccn3)cc2)cc1 | x | n | n | 29.9 | n | x | 44.2 | 32.9
COc1ccc(Cn2c(O)c(C=Nc3ccccc3C(=O)O)c3ccccc3c2=O)cc1 | n | n | n | n | n | n | x | x
O=C1CSC(=Nc2ccc(Cl)cc2)N1 | x | n | n | n | n | x | x | x
O=C(COc1ccc2ccccc2c1)NNC(=O)c1ccc([N+](=O)[O-])cc1 | n | n | n | n | n | n | x | x
COc1cc(/C=C2\SC(=Nc3ccc(Cl)c(C(=O)O)c3)NC2=O)c(Br)c(Br)c1O | x | n | n | 40 | n | x | 28 | 48
COc1ccccc1CNC(=O)CCNS(=O)(=O)c1cccc2nsnc12 | n | n | n | n | n | n | x | x
CCc1c(O)nc(SCC(=O)Nc2cc(C)on2)n(-c2ccccc2)c1=O | x | n | n | n | n | x | x | x
Cc1cccc(NC(=S)NC(=O)CCc2ccccc2)c1C | n | n | n | n | n | n | x | x
COC(=O)[C@@]1(Cc2ccccc2)[C@H]2c3cc(C(=O)N4CCCC4)n(Cc4ccsc4Br)c3C[C@H]2CN1C(=O)c1ccccc1 | n | n | n | 45.6 | n | n | 37.3 | 25.6
Fc1cccc(Cl)c1Cn1nnc(-c2ccc(N3CCOCC3)cc2)n1 | n | n | n | n | n | n | x | x
CON/C=N/C(=S)Nc1ncc(C(F)(F)F)cc1Cl | n | n | n | n | n | n | x | x
C/C(=N\N=C1\NC(=O)CC(C(=O)O)S1)c1ccc(F)cc1 (configuration not stated) | n | n | n | n | n | n | x | x
CCCCN(Cc1cc2ccccc2[nH]c1=O)C(=O)c1ccccn1 | n | n | n | n | n | n | x | x
CCC(=O)OCCNc1cc(Sc2nc3ccccc3s2)c2nonc2c1[N+](=O)[O-] | n | n | n | n | n | n | x | x

High-throughput results: PubChem, The Scripps Research Institute Molecular Screening Center
